From the antibiotic and cytotoxicity screens of Wong et al. (2023)
Among all 39,000 compounds or so, about 3,300 (8.5%) were called active. This excerpt belongs to a sample that is enriched for actives.

system: HepG2; assay: cytotoxicity call (relative viability < 0.9); conditions: 10 µM

| Structure (SMILES) | cytotoxicity call |
| --- | --- |
| C[C@H](CO)N1C[C@H](C)[C@@H](CN(C)Cc2ccc(F)cc2)Oc2cc(C#CC3CC3)ccc2S1(=O)=O | inactive |
| N[C@@H](CSCc1ccccc1Cl)C(=O)O | inactive |
| C[C@@H]1CN([C@H](C)CO)C(=O)Cc2cc(NC(=O)Cn3cnnn3)ccc2O[C@H]1CN(C)C(=O)NC1CCCCC1 | inactive |
| CC(C)NC(=O)Nc1ccc2c(c1)C(=O)N([C@@H](C)CO)C[C@@H](C)[C@@H](CN(C)S(=O)(=O)c1cn(C)cn1)OCCCC[C@@H](C)O2 | inactive |
| COCC#Cc1ccc2c(c1)O[C@@H](CN(C)C(=O)Nc1ccccc1F)[C@@H](C)CN([C@@H](C)CO)S2(=O)=O | inactive |
| CC(=O)O[C@@]1(C)C[C@@H](O)[C@@H]2C=CO[C@@H](O[C@@H]3O[C@H](CO)[C@@H](O)[C@H](O)[C@H]3O)[C@@H]21 | inactive |
| CCCNC(=O)N(C)C[C@H]1Oc2cc(C#Cc3ccccn3)ccc2S(=O)(=O)N([C@H](C)CO)C[C@@H]1C | inactive |
| Cl.Cl.NCCNCCNCCN | inactive |
| NCC[C@@H](Cc1ccccc1)c1ccc2c(c1)OCO2 | inactive |
| C[C@@H]1CN([C@H](C)CO)C(=O)c2cccc(NS(=O)(=O)c3cccs3)c2O[C@H]1CN(C)Cc1ccc(-c2ccccc2)cc1 | inactive |
| CO[C@H]1C[C@H](O[C@H]2[C@H](C)O[C@@H](O[C@@H]3/C(C)=C/C[C@@H]4C[C@@H](C[C@]5(C=C[C@H](C)[C@@H](C6CCCCC6)O5)O4)OC(=O)[C@@H]4C=C(C)[C@@H](O)[C@H]5OC/C(=C\C=C\[C@@H]3C)[C@]54O)C[C@@H]2OC)O[C@@H](C)[C@@H]1O | inactive |
| Cc1ccc(S(=O)(=O)Nc2ccc3c(c2)CC(=O)N([C@@H](C)CO)C[C@@H](C)[C@H](CN(C)S(=O)(=O)c2ccc(F)cc2)O3)cc1 | inactive |
| CCS(=O)(=O)N1C[C@]2(CCN(CC2)Cc2cccc(c2)OC)c2c(n(c3cc(ccc23)OC)C)[C@@H]1CO | inactive |
| CC(C)N1C[C@H](C)[C@@H](CN(C)Cc2ccc(Oc3ccccc3)cc2)Oc2c(cccc2-c2nn[nH]n2)C1=O | inactive |
| O=C(NCCCN1CCOCC1)[C@H]1[C@H](CO)[C@H]2Cn3c(cccc3=O)[C@@H]1N2C(=O)NC1CCCC1 | inactive |
| CO[C@@H]1CN(C)C(=O)c2cc(NC(=O)Nc3ccccc3)ccc2OC[C@@H](C)N(C(=O)CN(C)C)C[C@H]1C | inactive |
| CO[C@@H]1CN(C)C(=O)c2cc(NS(C)(=O)=O)ccc2OC[C@H](C)N(C(=O)C2CCCCC2)C[C@H]1C | inactive |
| Cc1cccc2ccccc12 | inactive |
| Nc1nc(N)c2nc(CNc3ccc(C(=O)NC(CCC(=O)O)C(=O)O)cc3)cnc2n1 (centres undefined) | active |
| Cc1ccc(OCCn2c(CC(C)(C)C)nc3ccccc32)cc1 | inactive |
| COc1ccc(S(=O)(=O)N(C)C[C@@H]2Oc3ccc(NS(C)(=O)=O)cc3CC(=O)N([C@H](C)CO)C[C@@H]2C)cc1 | inactive |
| C[C@H](CO)N1C[C@H](C)[C@H](CN(C)Cc2ccc(C(F)(F)F)cc2)Oc2ccc(NC(=O)Nc3ccc(C(F)(F)F)cc3)cc2CC1=O | active |

| Structure (SMILES) | cytotoxicity call |
| --- | --- |
| O=C1O[C@H](c2ccccc2)[C@H](c2ccccc2)N2[C@H]1[C@@H](C(=O)N1CCCCCCC1)[C@]1(C(=O)Nc3ccc(C#CCCO)cc31)[C@H]2c1ccc(OCCO)cc1 | inactive |
| COc1ccc(S(=O)(=O)N(C)C[C@H]2OCCCC[C@H](C)Oc3ccc(NC(=O)Nc4c(C)noc4C)cc3C(=O)N([C@@H](C)CO)C[C@H]2C)cc1 | active |
| CC[C@H]1OC(=O)C[C@@H](O)[C@H](C)[C@@H](O[C@@H]2O[C@H](C)[C@@H](O)[C@H](N(C)C)[C@H]2O)[C@@H](CCN2C[C@H](C)C[C@H](C)C2)C[C@@H](C)C(=O)/C=C/C(C)=C/[C@@H]1CO[C@@H]1O[C@H](C)[C@@H](O)[C@@H](OC)[C@H]1OC | inactive |
| C[C@H](CO)N1C[C@H](C)[C@@H](CN(C)C(=O)Nc2ccc(F)cc2)OCCCC[C@H](C)Oc2ccc(NC(=O)Nc3ccc(C(F)(F)F)cc3)cc2C1=O | inactive |
| O=C(C[C@H]1CC[C@@H](NC(=O)CN2CCOCC2)[C@@H](CO)O1)NC1CCC1 | inactive |
| NCc1ccc(S(=O)(=O)N2CCOCC2)cc1 | inactive |
| CN1CCC(OC(c2ccccc2)c2ccccc2)CC1.Cl | inactive |
| CC(C)NC(=O)N(C)C[C@H]1OCCCC[C@H](C)Oc2ccc(NC(=O)Nc3ccc(C(F)(F)F)cc3)cc2C(=O)N([C@@H](C)CO)C[C@H]1C | inactive |
| NNCCc1ccccc1 | inactive |
| COc1ccc(NC(=O)Nc2ccc3c(c2)C(=O)N([C@@H](C)CO)C[C@H](C)[C@H](CN(C)S(=O)(=O)c2cccs2)OCCCC[C@H](C)O3)cc1 | inactive |
| CCS(=O)(=O)N1C[C@]2(C1)CN([C@@H](CO)c1c2c2ccc(cc2n1C)OC)C(=O)c1ccc(cc1)F | inactive |
| COCCCCC(=NOCCN)c1ccc(C(F)(F)F)cc1.O=C(O)C=CC(=O)O | active |
| C[C@@H]1CN([C@@H](C)CO)S(=O)(=O)c2ccc(C#CC3CCCC3)cc2O[C@H]1CN(C)Cc1cncnc1 | inactive |
| O=C(c1cccc2ccccc12)N(C1CCCC1)C1CCCC1 | inactive |
| CC(C)NC(=O)Nc1ccc2c(c1)C(=O)N([C@@H](C)CO)C[C@@H](C)[C@@H](CN(C)Cc1ccc(C(F)(F)F)cc1)OCCCC[C@@H](C)O2 | active |
| Cc1noc(C)c1NC(=O)N[C@H]1CC[C@H](CC(=O)N2CCN(C)CC2)O[C@@H]1CO | inactive |
| CC(=O)Oc1ccc(O)cc1 | active |
| C[C@@H]1CN([C@@H](C)CO)C(=O)c2c(c3ccccc3n2C)-c2ccccc2CO[C@H]1CN(C)Cc1ccccc1 | active |
| C[C@@H]1CN([C@@H](C)CO)C(=O)c2cccc(NC(=O)Nc3ccc(C(F)(F)F)cc3)c2O[C@H]1CN(C)C(=O)Nc1ccc(C(F)(F)F)cc1 | inactive |
| Clc1nccc2ccccc12 | inactive |
| C[C@@H]1CN([C@H](C)CO)S(=O)(=O)c2ccc(C#Cc3ccncc3)cc2O[C@H]1CN(C)C(=O)C1CCCCC1 | active |
| C[C@@H]1CCCCO[C@H](CN(C)S(=O)(=O)c2ccccc2)[C@@H](C)CN([C@H](C)CO)C(=O)c2cc(NC(=O)C3CCCCC3)ccc2O1 | inactive |
